For 8 compounds, growth results are on record in PubChem BioAssay (NCI).

Some test systems named below: NCI-H23 lung; NCI-H226 lung; NCI-H322M lung; HOP-62 NSCLC; NCI-H460 lung; HOP-92 NSCLC; NCI-H522 lung; A549/ATCC NSCLC; 786-0 renal; COLO 205 colon; DU-145 prostate; K-562 leukemia; MALME-3M melanoma; MDA-MB-231 breast; RXF 393 renal; SF-268 CNS; SF-295 CNS; SF-539 CNS; UACC-257 melanoma; M14 melanoma.
Holding throughout (assay): NCI-60 one-dose screen, 48 h (100 = growth as untreated, 0 = no growth, -100 = all killed)
Conditions in all cases: 10 µM unless noted

About 83,000 compounds went through this panel and 20% of them were active in at least one assay; those are over-represented in the sample as a whole.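 Cell lines were cultured in 96-well plates, exposed to a single compound concentration, and assessed for percent growth 48 hours later.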 Values without a mark were called inactive. The source made the active and inactive calls. How the source made its calls: active means growth percent below 10; inactive means the rest.

For the compound `CC(=O)Cc1nsc(NC(=O)c2ccoc2COc2ccccc2)n1`, the growth in the assay on NCI-H23 lung is 95.2%; with NCI-H226 lung it was 105%; in the assay with NCI-H322M lung, 94.3%; with HOP-62 NSCLC, 107%; in the assay on NCI-H460 lung it was 107%; with HOP-92 NSCLC, 90.1%. Besides, the growth is 94.1% in the assay on NCI-H522 lung; 99.3% in the assay with A549/ATCC NSCLC; 98.7% in the assay with 786-0 renal; 121% in the assay with COLO 205 colon; 106% in the assay with DU-145 prostate; 90.6% in the assay with K-562 leukemia. The growth was 96.8% in the assay with MALME-3M melanoma; 95% in the assay on MDA-MB-231 breast; 113% with RXF 393 renal; 96.3% in the assay on SF-268 CNS; 98.6% with SF-295 CNS; 91.6% with SF-539 CNS. Moreover, the values for the growth with UACC-257 melanoma and with M14 melanoma were 93.2% and 95.4%, respectively.
`COc1ccc(-n2c(/C=C/c3ccc(O)c(OC)c3)cc(/C=C/c3ccc(O)c(OC)c3)nc2=O)cc1`: the growth in the assay with NCI-H23 lung was 42.5%; in the assay on NCI-H226 lung, 70.7%; in the assay on NCI-H322M lung, 83.6%; in the assay on HOP-62 NSCLC, 63.4%; in the assay with NCI-H460 lung, 78%; in the assay on HOP-92 NSCLC, 79.8%. In addition, the growth was 29.3% with NCI-H522 lung; 79.1% with A549/ATCC NSCLC; 82.8% in the assay on 786-0 renal; 56.8% with COLO 205 colon; 68.9% with DU-145 prostate; 11.8% with K-562 leukemia. The growth with MALME-3M melanoma is 85%; in the assay with MDA-MB-231 breast it was 43.8%; in the assay on RXF 393 renal, 45.4%; in the assay with SF-268 CNS it was 41.4%; in the assay with SF-295 CNS it was 82.3%; in the assay on SF-539 CNS it was 39%. Moreover, the growth in the assay with UACC-257 melanoma is 82.2%; in the assay on M14 melanoma, 40.4%.
`COc1ccc(OCC(CO)N2CCN(c3ccccc3)CC2)cc1` (stereo not given): the growth with NCI-H23 lung was 103%; in the assay on NCI-H226 lung, 106%; in the assay on NCI-H322M lung, 115%; in the assay with HOP-62 NSCLC, 118%; in the assay on NCI-H460 lung, 116%; in the assay on HOP-92 NSCLC it was 81.2%. For the same compound, the growth in the assay with NCI-H522 lung is 99.4%; in the assay with A549/ATCC NSCLC, 100%; with 786-0 renal, 101%; in the assay on COLO 205 colon, 96.3%; in the assay on DU-145 prostate, 111%; in the assay on K-562 leukemia it was 126%. Further, the growth in the assay with MALME-3M melanoma was 82.7%; in the assay on MDA-MB-231 breast it was 97%; with RXF 393 renal, 119%; with SF-268 CNS, 95.8%; in the assay with SF-295 CNS, 101%; in the assay with SF-539 CNS it was 98.5%. Besides, the growth in the assay with UACC-257 melanoma was 96.1%; in the assay with M14 melanoma it was 99.8%.
In the case of `Cc1cc2nc3c4cc([N+](=O)[O-])cc([N+](=O)[O-])c4n(CCN(C)C)c3nc2cc1C`, the growth with NCI-H23 lung is 77.7%; in the assay on NCI-H226 lung it was 84.1%; in the assay with NCI-H322M lung it was 72.2%; in the assay with HOP-62 NSCLC it was 64.7%; in the assay with NCI-H460 lung, 65.4%; with HOP-92 NSCLC it was 80.7%. For the same compound, the growth in the assay with NCI-H522 lung was 70.6%; in the assay on A549/ATCC NSCLC it was 73.5%; in the assay on 786-0 renal it was 80.4%; with COLO 205 colon, 71.1%; in the assay on DU-145 prostate it was 92.1%; in the assay with K-562 leukemia, 62.3%. Also, the growth was 76.5% with MALME-3M melanoma; 77.2% in the assay with MDA-MB-231 breast; 58.3% with RXF 393 renal; 74.1% in the assay on SF-268 CNS; 62.9% in the assay with SF-295 CNS; 76.5% with SF-539 CNS. Besides, the growth is 107% in the assay with UACC-257 melanoma and 80.1% with M14 melanoma.
As to `Clc1cc(Cl)cc(Nc2ccc3c(OCCCN4CCOCC4)cccc3n2)c1`, the growth in the assay on NCI-H23 lung was 77%; in the assay on NCI-H226 lung it was 26.6%; in the assay on NCI-H322M lung, 45.1%; with HOP-62 NSCLC it was 57.4%; in the assay with NCI-H460 lung, 13.1%; with HOP-92 NSCLC, 37.3%. Besides, the growth was 5.16% (active) in the assay on NCI-H522 lung; 25.6% in the assay on A549/ATCC NSCLC; 54% in the assay on 786-0 renal; -53.4% (active) in the assay on COLO 205 colon; 41.9% in the assay on DU-145 prostate; -33.9% (active) in the assay with K-562 leukemia. The growth is 71% in the assay with MALME-3M melanoma; -24.6% (active) with MDA-MB-231 breast; 53.5% with RXF 393 renal; 48.4% with SF-268 CNS; 30.6% in the assay with SF-295 CNS; 48.1% in the assay on SF-539 CNS. In addition, the growth with UACC-257 melanoma is 73.2%; in the assay with M14 melanoma it was 0.379% (active).
On to `COc1cc2c(cc1-c1c(C)noc1C)ncc1nc(C3CC3)n([C@H](C)COC(F)F)c12`, for which the growth in the assay with NCI-H23 lung was 65.4%; in the assay with NCI-H226 lung, 58.1%; in the assay on NCI-H322M lung it was 47.8%; in the assay on HOP-62 NSCLC it was 43.4%; with NCI-H460 lung, 60.7%; with HOP-92 NSCLC, 37%. For the same compound, the growth was 27.4% with NCI-H522 lung; 36.1% in the assay with A549/ATCC NSCLC; 51.6% with 786-0 renal; 25.1% in the assay with COLO 205 colon; 72.4% in the assay on DU-145 prostate; 30.4% in the assay with K-562 leukemia. For the same compound, the growth in the assay on MALME-3M melanoma was 80.4%; in the assay on MDA-MB-231 breast it was 51%; with RXF 393 renal, 53.9%; in the assay on SF-268 CNS it was 71.2%; with SF-295 CNS, 56.8%; in the assay with SF-539 CNS, 39.4%. Also, the growth in the assay with UACC-257 melanoma is 36.3%; in the assay on M14 melanoma it was 44.2%.
For the compound `O=C1Nc2ccccc2/C1=C/c1cn(CCCn2c3ccccc3c(=O)c3ccccc32)c2ccccc12`, the growth was 79.2% in the assay on NCI-H23 lung; 81.3% in the assay on NCI-H226 lung; 86.8% in the assay on NCI-H322M lung; 80.3% in the assay on HOP-62 NSCLC; 96.3% in the assay with NCI-H460 lung; 83.4% in the assay with HOP-92 NSCLC. Besides, the growth is 77.5% in the assay on NCI-H522 lung; 96.5% in the assay on A549/ATCC NSCLC; 82.9% in the assay on 786-0 renal; 88.6% in the assay with COLO 205 colon; 102% with DU-145 prostate; 91.7% in the assay on K-562 leukemia. The growth is 98.7% in the assay with MALME-3M melanoma; 67.9% with MDA-MB-231 breast; 104% in the assay on RXF 393 renal; 79.2% in the assay on SF-268 CNS; 91.5% in the assay on SF-295 CNS; 86.8% with SF-539 CNS. Further, the growth is 109% with UACC-257 melanoma and 91.1% with M14 melanoma.
For the compound `C[C@H]1[C@@H]2[C@H]3CC[C@@H]4[C@@]5(C)Cc6c([nH]c7ccccc67)C(C)(C)[C@@H]5CC[C@@]4(C)[C@]3(C)CC[C@]23CO[C@]1(C)[C@@H](C(=O)/C=C/c1ccccn1)C3`, the growth was 91.7% in the assay with NCI-H23 lung; 101% in the assay on NCI-H226 lung; 112% in the assay on NCI-H322M lung; 109% in the assay on HOP-62 NSCLC; 98.3% in the assay with NCI-H460 lung; 67.2% in the assay with HOP-92 NSCLC. Also, the growth in the assay with NCI-H522 lung was 92.1%; in the assay on A549/ATCC NSCLC, 89.4%; with 786-0 renal, 106%; in the assay on COLO 205 colon it was 102%; in the assay with DU-145 prostate it was 102%; with K-562 leukemia, 72.5%. The growth is 106% in the assay with MALME-3M melanoma; 85% in the assay with MDA-MB-231 breast; 89.3% in the assay with RXF 393 renal; 88.8% with SF-268 CNS; 99.4% in the assay with SF-295 CNS; 84.9% with SF-539 CNS. The growth in the assay on UACC-257 melanoma was 103%; with M14 melanoma, 93.6%.
